Screen size: about 310,000 compounds; about 14,000 (4.5%) showed an effect of 50% or more. Effects have a minus sign here. This is one part of a sample in which strong results are shown more often than they occur.
Biological target: human ether-à-go-go-related gene (hERG) potassium channel (human, UniProt Q12809)
Assay: primary screen, population patch clamp on CHO cells stably expressing hERG; higher = less effect of the substance
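Note: peak tail current of the secondary pulse compared with the same well before compound.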

Sequence of human ether-à-go-go-related gene (hERG) potassium channel (Q12809 whole entry, looked up): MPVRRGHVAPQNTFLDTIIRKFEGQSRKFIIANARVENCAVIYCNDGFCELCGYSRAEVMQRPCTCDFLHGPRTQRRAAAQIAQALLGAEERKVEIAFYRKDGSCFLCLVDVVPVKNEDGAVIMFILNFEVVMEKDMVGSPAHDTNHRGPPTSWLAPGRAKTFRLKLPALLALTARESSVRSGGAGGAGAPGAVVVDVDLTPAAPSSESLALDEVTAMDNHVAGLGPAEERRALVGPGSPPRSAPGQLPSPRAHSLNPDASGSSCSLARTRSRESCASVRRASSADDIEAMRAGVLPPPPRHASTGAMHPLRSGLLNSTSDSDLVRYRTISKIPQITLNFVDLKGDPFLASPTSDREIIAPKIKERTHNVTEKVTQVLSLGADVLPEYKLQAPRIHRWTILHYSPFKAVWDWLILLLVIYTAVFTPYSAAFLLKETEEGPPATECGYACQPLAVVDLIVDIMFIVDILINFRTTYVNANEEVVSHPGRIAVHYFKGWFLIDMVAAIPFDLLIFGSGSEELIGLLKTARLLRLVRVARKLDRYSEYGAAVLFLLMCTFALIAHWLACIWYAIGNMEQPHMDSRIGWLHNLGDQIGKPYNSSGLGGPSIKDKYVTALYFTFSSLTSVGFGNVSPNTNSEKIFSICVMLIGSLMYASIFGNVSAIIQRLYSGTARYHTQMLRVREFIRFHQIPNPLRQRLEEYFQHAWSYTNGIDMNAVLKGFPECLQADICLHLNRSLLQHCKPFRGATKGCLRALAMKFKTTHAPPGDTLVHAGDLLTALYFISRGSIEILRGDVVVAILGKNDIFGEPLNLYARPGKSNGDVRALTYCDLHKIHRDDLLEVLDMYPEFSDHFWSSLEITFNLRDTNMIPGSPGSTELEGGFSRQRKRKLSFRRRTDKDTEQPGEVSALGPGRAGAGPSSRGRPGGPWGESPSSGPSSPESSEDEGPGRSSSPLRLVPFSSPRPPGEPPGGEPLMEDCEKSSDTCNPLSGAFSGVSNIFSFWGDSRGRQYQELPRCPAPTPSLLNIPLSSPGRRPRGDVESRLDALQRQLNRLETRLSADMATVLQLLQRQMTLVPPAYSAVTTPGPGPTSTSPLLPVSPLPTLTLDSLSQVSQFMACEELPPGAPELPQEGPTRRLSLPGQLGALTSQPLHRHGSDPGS

Structure (SMILES) | hERG current change (%, negative = inhibition) at 10uM [%]
COc1cc2c(cc1OC)C(C(=O)N1CCOCC1)C(c1cccs1)N(C)C2=O (stereo not shown) | 4.09
CCN(CC)C(=O)Cn1cc(S(=O)(=O)CC(=O)Nc2ccc3c(c2)OCCO3)c2ccccc21 | -9.47
CCCCCCCNC(=O)C1(CC2CC(c3ccc(Cl)cc3)=NO2)CCN(C(=O)CCCCCBr)CC1 (stereo not shown) | -79
CCN1CCN(C(c2cccs2)C(C)NC(=O)NC2CCCCC2)CC1 (stereo not shown) | -45.5
COc1cc(NC(=O)c2c(-c3ccccc3Cl)noc2C)c2ncccc2c1 | 25.5
COc1ccc(CN2CCSCC2)cc1O | 14.4
CN(CC(=O)Nc1cccnc1)S(=O)(=O)c1ccc(Br)cc1 | -21.3
Cn1c(=O)n(C)c2cc(NC(=O)COc3ccc(Cl)cc3)ccc21 | -59.4
CC(C)=CCCC1=CCC(/C(C)=N/NC(N)=O)CC1 (stereo not shown) | -53.7
CC(NC(=O)CN1CCN(S(=O)(=O)c2ccc(Br)cc2)CC1)c1ccccc1 (stereo not shown) | -36.9
CSc1ccc(/C=C/C(=O)c2ccc(NC(C)=O)cc2)cc1 | 12.6
COc1cc2cc(CN(CCCN3CCOCC3)Cc3nnnn3Cc3ccccc3)c(=O)[nH]c2cc1OC | -20.2
COc1ccc(C(=O)Nc2ccc(-c3ccc(C)o3)cc2)cc1S(=O)(=O)N1CCOCC1 | 14.6
CC1CC(C)CN(CC(=O)Nc2ccc(S(N)(=O)=O)cc2)C1 (stereo not shown) | 13.7
CC(=O)N1CCN(C2=NC(=O)/C(=C/c3ccc(OS(=O)(=O)c4ccccc4)cc3)S2)CC1 | -69.6
CN(CCOc1ccccc1)C(=O)c1ccc(F)c(S(=O)(=O)N2CCOCC2)c1 | -10.8
O=C1C2(c3ccccc3)CN(CCO)CC1(c1ccccc1)CN(CCO)C2 | -10.6
CCN(CC)c1ccc(NC(=O)CSc2ccsc2[N+](=O)[O-])c(C)c1 | 5.74
COc1ccc(OCC(O)CN2CCN(Cc3ccc4c(c3)OCO4)CC2)cc1.Cl (stereo not shown) | -47.4
CCn1c(/C=C/N(C(C)=O)c2ccccc2)[n+](CCCS(=O)(=O)[O-])c2cc(Cl)c(Cl)cc21 | 19.9
O=C(Cc1cccs1)Nc1nnc(SCC(=O)NC2CCCCC2)s1 | 7.84
CC1=C(C(=O)OCc2ccccc2)C(c2ccc(C#N)cc2)NC(=O)N1CCCC(=O)O (stereo not shown) | 10.9
O=C(NCCc1ccc(Cl)cc1)C1CCN(S(=O)(=O)c2cccs2)CC1 | -71.2
COc1cccc(CNC(=O)c2nnn(CC(=O)Nc3ccc(Br)cc3)c2N)c1 | 17.5

Structure (SMILES) | hERG current change (%, negative = inhibition) at 10uM [%]
CN(CC(=O)Nc1cccc(F)c1)C(=O)C1CC(=O)N(Cc2ccco2)C1 (stereo not shown) | -8
Fc1ccc(C2=CCN(C(c3cccs3)c3nnnn3CCc3ccccc3)CC2)cc1 (stereo not shown) | -0.341
CN(C)CCCNC(=O)c1cc(C(=O)c2ccc(F)cc2)c[nH]1 | -68.5
CCN(CC)C(=O)N1CCN(C(=O)N2CCOCC2)CC1 | 29.8
CC(C)CN(CCNC(=O)CN1N=C(c2ccc(Cl)cc2)CCC1=O)CC(C)C | -42.4
CCCN1CCC(=O)N([C@H](CO)CC(C)C)CC1 | 20
Cc1cc(=O)[nH]c(/N=C(\N)Nc2ccc(SC(F)F)cc2)n1 | -15.8
COc1ccc(Cl)cc1N1CCN(CCNC(=O)Nc2ccccc2C)CC1 | -40.1
O=C(CN1C(=O)C2CC=CCC2C1=O)Nc1ccc(OC(F)(F)F)cc1 (stereo not shown) | -14.2
CCOC(=O)CSc1nc2cc(C(=O)N3CCC(C(N)=O)CC3)ccc2c(=O)n1C1CCCCC1 | -10.7
CN(C)C(C)(C)C#CCCCCC#CC(C)(C)N(C)C | 16.5
O=C(NC(Nc1nc2ccc([N+](=O)[O-])cc2s1)(C(F)(F)F)C(F)(F)F)c1ccccc1Cl | -23.1
CC1=CN2CC(O)CN=C2C=C1.Cl (stereo not shown) | -1.57
Cc1c(OCC(=O)N2CCC(C(N)=O)CC2)ccc2c3c(c(=O)oc12)CCC3 | 7.25
COC(=O)c1c(C(=O)OC)c2n(c1C)CCS2 | 3.54
CC(=O)c1cccc(CN2CCCC(CCC(=O)NCc3ccc(F)c(F)c3)C2)c1 (stereo not shown) | -74.7
CCCC(=O)Nc1ccc2oc(-c3ccncc3)nc2c1 | 5.92
Cc1ccc(CNC(=O)C2C3C=CC(C3)C2C(=O)O)cc1 (stereo not shown) | -3.26
COc1ccc(CNCCC(c2ccc(F)cc2)c2ccc(OC)cc2)cc1 (stereo not shown) | -82.3
CN1CCN(C2=Cc3ccc(Cl)cc3Sc3ccc(F)cc32)CC1.CS(=O)(=O)O.O | -14.8
Cc1ccccc1NC(=S)NCC1CCN(C(C)c2ccccc2)C1 (stereo not shown) | 6.64
CC(=O)N1CCCc2cc(S(=O)(=O)N3CCCC(C(=O)N4CCN(c5ccccc5)CC4)C3)ccc21 (stereo not shown) | -21.3
CC(=O)c1cccc(NC(=O)N2CCC(c3ccc(C)cc3)C2)c1 (stereo not shown) | -13.8
CN1CCN(C(=O)CSc2ccc(Cl)cc2)CC1 | 6.35

Structure (SMILES) | hERG current change (%, negative = inhibition) at 10uM [%]
CC(=O)c1cccc(NC(=O)N2C3CCCC2CC(NC(=O)C2CC2)C3)c1 (stereo not shown) | 17.2
COCCNC(=O)CCC1CCN(C/C=C/c2ccccc2OC)CC1 | -3.87
NC(=O)c1cc2cc(Br)ccc2oc1=NCc1ccccc1 | 10.4
CC(=O)Nc1ccc(S(=O)(=O)NC(C)C(=O)NCCc2ccc(F)cc2)cc1 (stereo not shown) | 11.3
COc1ccccc1NC(=O)CSc1nc2ccccc2c(=O)n1CCNC(C)=O | -62.2
Cc1ccc(S(=O)(=O)N2CCC(=O)N(C(COCc3cccc(Cl)c3)C(C)C)CC2)cc1 (stereo not shown) | -35.2
Cc1ccc(-c2noc(CSc3nnc(-c4ccccc4)n3C)n2)cc1 | -3.5
CC(CCc1ccccc1)NC(=O)CN1CCN(c2ccccc2)CC1 (stereo not shown) | -55.8
CC(=O)c1ccc(NC(=O)C2CC(c3ccc(F)cc3)=NO2)cc1 (stereo not shown) | -6.78
O=C(NCc1c(Cl)cccc1Cl)c1ccc2nnsc2c1 | 8.96
CCCCc1cc(C)c(S(=O)(=O)c2ccccc2C)c(=O)[nH]1 | 3.69
OC(COCc1ccc(Cl)cc1)CN1CCN(CC(O)COCc2ccc(Cl)cc2)CC1 (stereo not shown) | -75.2
CC1(C)SC(=S)N(/N=C/c2ccc(O)cc2)C1N(O)C(=O)Nc1ccc([N+](=O)[O-])cc1 (stereo not shown) | -10.2
CCc1noc(C)c1C(=O)N1CCCC(CCC(=O)NCc2cccc(OC)c2)C1 (stereo not shown) | 20.2
Cn1c(CCN2CCCCC2)nc2cc(NS(=O)(=O)c3ccc(Cl)cc3)ccc21 | -73.8
CCOC(=O)N1CCN(C(=O)c2cn(CC)c3ccc(S(=O)(=O)N(C)C4CCCCC4)cc3c2=O)CC1 | -17.3
CCN1CCN(C(=O)c2cc3cc([N+](=O)[O-])ccc3oc2=O)CC1 | -14.4
CCCCNCc1nc2ccccc2c(=O)[nH]1.Cl | 5.81
CCCC(=O)N1CCN(c2ccc(NC(=O)c3cc4ccccc4o3)cc2Cl)CC1 | -56.8
COCc1ccc(C(=O)N2CCC(CCC(=O)Nc3cccc(C)c3)CC2)s1 | -15.1
C#CCOc1nc(Nc2cccc([N+](=O)[O-])c2)nc(OCC#C)n1 | -10.1
N#CC(=C1SC=CS1)c1nc(-c2ccccc2)cs1 | 9.47
CCn1cnc2cc(NCc3ccncc3)ccc21 | 6.89
CN1CC(=O)N=C1N | 8.56

Structure (SMILES) | hERG current change (%, negative = inhibition) at 10uM [%]
Cc1ccc(NC(=O)Nc2nnc(Cc3ccc(F)cc3)s2)cc1 | 14
Cl.O=C(NCCN1CCCC1)c1cccc(Cl)c1 | -51.6
Cc1ccc(S(=O)(=O)N(CC(=O)NCc2cccnc2)C2CCCCC2)cc1 | -63.3
O=C(Nc1cc(Cl)ccc1Cl)c1noc2c1CCCC2 | 12.4
O=C(NCc1cccc(Cl)c1)C1CCCN(c2ncnc3c2nc2n3CCCCC2)C1 (stereo not shown) | -73.5
Br.O=C(CSc1nc2ccccc2c(=O)n1-c1ccccc1)c1cccc([N+](=O)[O-])c1 | -7.38
COc1ccc(C(c2nnnn2Cc2ccc(F)cc2)N2CCN(c3ccccc3)CC2)cc1 (stereo not shown) | -4.37
COc1ccc(NC(=O)CN2CCN(c3ccc(F)cc3)CC2)cc1Cl | -5.96
Cc1[nH]c2ccccc2c(=O)c1CN1CCCCCC1 | -7.41
C=CCN(C(=O)CSc1nc2ccsc2c(=O)n1Cc1ccccn1)c1ccccc1 | -19.4
O=C(NCCN1CCOCC1)c1ccc(CS(=O)(=O)c2c(Cl)cccc2Cl)o1 | 0.302
COCCCN1CCN(c2nnc3n2-c2sc(Br)cc2C(c2ccccc2Cl)=NC3)CC1.CS(=O)(=O)O | -47.7
COc1ccc(NC(=S)N(CCC(C)C)C2CCN(C(C)C)CC2)cc1Cl | -68.1
CCn1nnnc1-c1ccc(OC)c(S(=O)(=O)Nc2ccc(C)c(C)c2)c1 | -2.9
CCCCCCCNC(=O)C1(CC2CC(c3cccc(Br)c3)=NO2)CCN(C(=O)CCCCCBr)CC1 (stereo not shown) | -82.7
Cc1cc(C)c2cccc(N)c2n1 | 20.7
CCC/C(=N\NC(=O)C1CC1)c1ccccc1 | -2.21
Cc1ccc(CN2CCSc3ccc(C(=O)NC4CCN(Cc5ccccc5)CC4)cc32)cc1 | 8.21
CC(C)n1nc(C(=O)NNC(=O)c2ccncc2)c2ccccc2c1=O | 3.56
CCOC(=O)C1=C(COC(=O)COc2ccc(C(=O)CC)cc2)NC(=O)NC1C (stereo not shown) | -25.5
CC(NC(=O)CN1CCN(CC(=O)Nc2ccccc2Cl)CC1)c1ccc(Br)cc1 (stereo not shown) | -75.1
COc1ccc(NC(=O)c2ccc(-c3ccc(-c4noc(C)n4)cc3C)cc2)cc1N1CCN(C)CC1.Cl | -76

From PMC4336329 (PLoS ONE, 2015)
